# Bioassay records: PubChem BioAssay, National Center for Advancing Translational Sciences (NCATS)
# The list is not random: actives were taken first. Their share in the collection is about 22%.
# Pf growth 96h = Primary qHTS for delayed death inhibitors of the malarial parasite plastid, 96 hour incubation | P. falciparum luciferase reporter growth, 96 h | Potency, µM (titrated, usually from 28.7 µM), without a hit: at the top dose activity change, negative = inhibition, hits mostly inhibitors | actives 6.9% (n = 320,000); further: potency means the concentration at half of the fitted maximal effect; on the % scale 0 is the no-effect control and ±100 the full control effect
#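 96 h incubation, 37 C, 5% CO2, of luciferase-reporter P. falciparum-infected RBCs (2% hematocrit, 0.05% parasitemia final) with test compounds; endpoint luminescence.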
# LmPK inh = qHTS Assay for Inhibitors of Leishmania Mexicana Pyruvate Kinase (LmPK). purified LmPK, Kinase-Glo ATP luminescence, 1 h. actives 0.37% (n = 290,000). Q27686. AID 1721, 2009. Potency, µM (doses to about 57.5 µM), without a hit: top-dose activity change, negative = inhibition, hits mostly inhibitors; further: potency means the concentration at half of the fitted maximal effect; on the % scale 0 is the no-effect control and ±100 the full control effect
# Target sequence (Q27686 whole entry, looked up): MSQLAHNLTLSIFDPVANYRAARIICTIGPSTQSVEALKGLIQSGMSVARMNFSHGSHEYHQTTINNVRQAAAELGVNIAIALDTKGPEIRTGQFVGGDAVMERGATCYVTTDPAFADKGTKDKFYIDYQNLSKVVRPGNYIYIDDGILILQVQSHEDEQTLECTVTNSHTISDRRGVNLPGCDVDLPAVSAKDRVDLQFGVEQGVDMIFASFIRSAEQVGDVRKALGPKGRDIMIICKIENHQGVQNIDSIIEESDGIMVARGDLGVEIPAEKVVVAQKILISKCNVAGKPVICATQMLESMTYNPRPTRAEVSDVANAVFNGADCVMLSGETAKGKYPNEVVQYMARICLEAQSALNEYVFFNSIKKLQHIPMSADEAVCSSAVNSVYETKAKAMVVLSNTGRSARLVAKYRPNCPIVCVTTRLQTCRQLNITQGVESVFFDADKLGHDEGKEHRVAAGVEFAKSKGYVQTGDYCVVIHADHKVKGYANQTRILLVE
#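 Kinase-Glo luminescence read after 1 h RT reaction of 0.1 nM LmPK with 0.5 mM PEP and 0.1 mM ADP. Activity scaled between uninhibited and enzyme-free controls.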
# Cycloheximide cs = Cycloheximide Counterscreen for Small Molecule Inhibitors of Shiga Toxin | actives 12% (n = 300,000) | max response, % | AID 2314, 2010 | cell reporter, cycloheximide protein synthesis inhibition counterscreen; in the data active means max response mostly above about 13%, no sharp cut-off; inactive means mostly below about 14%; further: read at 38.3 µM for the half of the compounds with a filed dose; 0% is about no effect
# Pf growth 48h = Primary qHTS for delayed death inhibitors of the malarial parasite plastid, 48 hour incubation; P. falciparum luciferase growth in erythrocytes, 48 h; Potency, µM (top dose mostly 28.7 µM), inactives show at the top dose activity change, negative = inhibition, usual class: inhibitors; actives 5.9% (n = 310,000); AID 504832, 2011; further: potency means the concentration at half of the fitted maximal effect; on the % scale 0 is the no-effect control and ±100 the full control effect
#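 A one-generation exposure of luciferase-tagged malaria parasites in RPMI 1640/Albumax erythrocyte culture, 37 C and 5% CO2. Inhibition is inferred from decreased luminescence after adding detection reagent.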
# Shiga toxin inh = A qHTS for Small Molecule Inhibitors of Shiga Toxin; AID 2315, 2010; Vero cells, Shiga toxin protein synthesis inhibition reporter; inhibition, % at 38.7 µM; actives 9.2% (n = 290,000); in the data active means inhibition mostly above about 28%, no sharp cut-off; inactive means mostly below about 43%; further: 0% is about no effect
# * hit, by the source's call; ? = inconclusive; / = no result shown; [ ] = another dose, or the depositor's remark. Unless noted, the call rests on the fitted dose curve; in most records, active means well fitted inhibition curve with a large enough effect; inconclusive means small, poorly fitted or top-dose-only effect, or another doubt; inactive means no such curve, though single readings can be large or run the other way.
SMILES,Pf growth 96h,LmPK inh,Cycloheximide cs,Pf growth 48h,Shiga toxin inh
O=C(c1cccs1)N1CCCC(c2nc3c(nnn3Cc3cccc(Cl)c3)c(=O)[nH]2)C1 (configuration not stated),9%,-2%,-4,?,4
Cc1ccc(NC(=O)n2ncc3c(C)cccc32)c(C)c1,2%,2%,38*,117%,34*
O=C(COc1ccc2ccccc2c1Br)N1CCCC1,?,-8%,42*,20%,35
Cc1nn(-c2ccc(F)cc2)c(Cl)c1/C=N/NC(=O)c1cccc(S(=O)(=O)N2CCCC2)c1,?,3%,-1,?,-4
C/C(=N/Nc1ccccc1[N+](=O)[O-])c1ccc(C)c([N+](=O)[O-])c1,36%,5%,16*,?,-6
COc1ccccc1-c1noc(-c2ccccc2C(=O)Nc2ccccc2)n1,-17%,12%,-5,2%,-7
O=C(Nc1ccc2nsnc2c1)C1CC1,22%,10%,12,69%,15
CCN(CC)C(=O)c1csc(Nc2ccc(C)cc2)n1,4%,-2%,20*,?,49*
CCOc1ccc2nc(SCC(=O)c3ccccc3)sc2c1,39%,6%,43*,/,91*
O=C(COC(=O)c1cncc(Br)c1)Nc1ccc(F)c(F)c1F,39%,/,/,35%,/
C#CCSc1nc(-c2cccs2)ccc1C#N,10%,1%,0,15%,-1
COC(=O)c1ccc(CN2C(=O)C3CCCCC3C2=O)o1 (configuration not stated),60%,3%,-4,3.3µM*,11
CN(CC(=O)Nc1cccc(F)c1)C(=O)c1ccc(COc2ccccc2)cc1,6%,/,/,?,/
Cc1cc(C(=O)N/N=C/c2cccc(OC(=O)c3cccc(Br)c3)c2)n[nH]1,7%,-11%,15,26%,23*
COc1ccc(CN2CCN(C(=O)CCC(=O)Nc3nnc(C4CCCCC4)s3)CC2)cc1F,12µM*,-2%,-6,-27%,-11
CC(=O)N/C(=C/c1ccc([N+](=O)[O-])cc1)C(=O)O,?,3%,-3,15%,11
COc1ccc(-c2cc(C(=O)N3CCCc4ccccc43)no2)cc1,71%,0%,44*,-15%,94*
O=C(N/N=C/c1ccc(-c2cccc(C(F)(F)F)c2)o1)c1ccccc1O,-15%,2%,-2,8.3µM*,-10
CCCn1c(N)c(C(=O)CN(C)CC(=O)Nc2c(C)cc(C)cc2C)c(=O)[nH]c1=O,8%,/,/,17%,/
CC(CCc1ccc(O)cc1)NC1c2ccccc2-c2ccccc21 (configuration not stated),?,8%,4,15µM*,/
COc1ccc(C(NC(C)=O)c2cc(Cl)c3cccnc3c2O)cc1OC (configuration not stated),7%,2%,-1,9.3µM*,-1
CCOc1ccccc1C(=O)OCC(=O)Nc1cc(S(=O)(=O)N2CCOCC2)ccc1C,21%,/,/,20%,/
COc1ccc(-c2csc(Nc3ccc(C)cn3)n2)cc1OC,159%,-2%,34*,11%,75*
Clc1ccc2oc(-c3ccccn3)nc2c1,?,-1%,44*,234%,118*
CC(=O)N(C[C@@H](C)C(=O)O)c1c(I)cc(I)c(N)c1I,16%[12.8 µM],/,/,-3%[12.8 µM],/
SMILES,Pf growth 96h,LmPK inh,Cycloheximide cs,Pf growth 48h,Shiga toxin inh
O=C(CSc1nc(-c2ccc(F)cc2)cs1)N1CCOCC1,2%,-5%,45*,125%,77
O=C(NC1CCCCCC1)C1c2ccccc2C(=O)N1CCCN1CCOCC1 (configuration not stated),13µM*,0%,-2,-12%,-5
COc1ccc(NC(=O)CSc2nn3c(=O)c(C)nnc3s2)cc1,12µM*,9%,-3,?,-4
COc1cc2c(cc1OC)CN(CC(=O)Nc1ccccc1C(=O)NCc1ccccc1)CC2,2.9µM*,4%,1,17µM*,-13
CN(C)c1ccc(C(=O)c2ccc(N(C)C)cc2)cc1,103%,-2%,17*,/,40
Cc1ncc(S(=O)(=O)C(C)(C)C)c(N)n1,12%,8%,-1,-6%,16
O=C(c1ccco1)N(CCC(c1ccccc1)c1ccco1)Cc1ccccc1 (configuration not stated),13µM*,2%,1,?,19
CCN(CC)CCn1c(=N)n(CC(=O)c2ccc(C)cc2)c2ccccc21,20%,-2%,27*,4.7µM*,/
Cn1c(NCc2ccco2)nc2c1c(=O)n(Cc1ccc(Cl)cc1)c(=O)n2C,76%,2%,2,9.3µM*,32
COc1cc(NC(=O)c2ccc3c(c2)OCO3)c2ncccc2c1,/,1%,9,116%,26
CCOC(=O)CSc1ncnc2c1cnn2-c1ccc(Cl)cc1,-2%,-3%,-1,13%,-18
COc1ccc(NC(=O)N2CCCCCC2)cc1,?,-2%,21*,41%,50*
COC(=O)c1cc(NC(=O)c2ccc(Cn3cc(Cl)cn3)o2)cc(C(=O)OC)c1,/,3%,-6,?,-8
c1ccc(C2=NC(c3ccccc3)N=C(c3ccccc3)N2)cc1,-26%,1%,1,?,-3
COc1cc(OC)cc(C(=O)N[C@H](C(=O)Nc2nc(-c3cc(OC)ccc3OC)cs2)C(C)C)c1,?,6%,5,-16%,-8
O=C1c2ccccc2NC(c2cccc(O)c2)N1c1ccccc1 (configuration not stated),16%,0%,-4,6%,-5
Cc1ccccc1-n1nc(C(=O)c2cccs2)cc(-c2nc3ccccc3[nH]2)c1=N,?,6%,-2,3.7µM*,8
CN(C(=O)Cn1nnc(-c2cccnc2)n1)C1CCCCC1,39%,4%,2,30%,-5
CC(C)c1ccc(C2NC(=S)NC3=C2C(=O)CC(C)(C)C3)cc1 (configuration not stated),0%,4%,-1,23%,-10
O=C(CCN1CCN(c2ccccc2)CC1)N/N=C/c1ccc([N+](=O)[O-])o1,10µM*,4%,2,?,-2
Cc1c(Cl)cccc1NC(=O)Nc1cc(C(C)(C)C)on1,?,6%,6,10µM*,26
N[C@H](CC(=O)O)C(=O)O,?,/,/,3%,/
